# About 8,800 targets were measured; listed, in parts, are those with a hit and a random draw of the rest. About 0.5% of all pairs of compound and target were hits. Unmarked numbers belong to inactive results.
# Compound: CNc1nc(-c2ccc3c(N)n[nH]c3c2)cc(N2C[C@@H](C(=O)NC3CCCCC3)CC[C@H]2C)n1
# Assay: log2 fold change, soluble protein after heating vs DMSO (PISA); higher = thermal stabilisation; K562 lysate, 10 uM; active = over 0.2 and 3.5 SD of the protein, either way, in both replicates (recomputed)
# Summary of the method: (§1)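 Log-two fold change in thermal stability relative to solvent controls is reported from duplicates. For each sample, crude K562 extract from dounce-homogenised pellets in PBS pH 7.4 with 1 mM MgCl2, at 1 mg/mL protein, was treated with 10 μM compound for 30 min. Aliquots heated for 3 min across 48°C-58°C were pooled, brought to 0.5% NP-40 at 4°C and cleared at 21,000xg for 90 min. The supernatant was quantified by TMTpro 16plex LC-MS/MS with channel sums equalised.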
# UniProt O43303, sequence (O43303 whole entry, looked up): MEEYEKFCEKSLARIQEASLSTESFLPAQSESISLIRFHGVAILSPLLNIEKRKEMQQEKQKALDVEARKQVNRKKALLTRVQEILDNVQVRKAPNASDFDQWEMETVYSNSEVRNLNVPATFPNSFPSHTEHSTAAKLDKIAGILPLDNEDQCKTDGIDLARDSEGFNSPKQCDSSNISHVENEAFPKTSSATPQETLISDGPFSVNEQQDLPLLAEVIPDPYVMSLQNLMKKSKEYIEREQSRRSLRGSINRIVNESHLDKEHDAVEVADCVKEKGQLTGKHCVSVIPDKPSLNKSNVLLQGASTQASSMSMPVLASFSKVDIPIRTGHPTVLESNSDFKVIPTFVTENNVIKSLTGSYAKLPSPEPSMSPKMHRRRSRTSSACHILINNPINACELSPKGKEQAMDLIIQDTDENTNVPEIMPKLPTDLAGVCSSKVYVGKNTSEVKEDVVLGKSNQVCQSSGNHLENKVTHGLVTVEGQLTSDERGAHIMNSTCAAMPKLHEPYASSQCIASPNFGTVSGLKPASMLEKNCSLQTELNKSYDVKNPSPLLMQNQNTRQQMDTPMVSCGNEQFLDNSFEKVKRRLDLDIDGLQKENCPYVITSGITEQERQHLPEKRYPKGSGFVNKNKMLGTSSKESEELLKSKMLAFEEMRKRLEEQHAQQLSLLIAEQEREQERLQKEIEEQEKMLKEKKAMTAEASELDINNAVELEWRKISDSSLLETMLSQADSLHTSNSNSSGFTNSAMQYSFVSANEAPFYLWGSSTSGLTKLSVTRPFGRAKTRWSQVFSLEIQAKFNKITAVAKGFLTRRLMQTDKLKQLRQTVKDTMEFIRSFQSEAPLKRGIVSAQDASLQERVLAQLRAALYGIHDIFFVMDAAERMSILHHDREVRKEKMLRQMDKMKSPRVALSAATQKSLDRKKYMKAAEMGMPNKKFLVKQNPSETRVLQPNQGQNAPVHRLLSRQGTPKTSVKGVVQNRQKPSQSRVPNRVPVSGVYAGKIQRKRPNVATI
# UniProt Q13554, sequence (Q13554 whole entry, looked up): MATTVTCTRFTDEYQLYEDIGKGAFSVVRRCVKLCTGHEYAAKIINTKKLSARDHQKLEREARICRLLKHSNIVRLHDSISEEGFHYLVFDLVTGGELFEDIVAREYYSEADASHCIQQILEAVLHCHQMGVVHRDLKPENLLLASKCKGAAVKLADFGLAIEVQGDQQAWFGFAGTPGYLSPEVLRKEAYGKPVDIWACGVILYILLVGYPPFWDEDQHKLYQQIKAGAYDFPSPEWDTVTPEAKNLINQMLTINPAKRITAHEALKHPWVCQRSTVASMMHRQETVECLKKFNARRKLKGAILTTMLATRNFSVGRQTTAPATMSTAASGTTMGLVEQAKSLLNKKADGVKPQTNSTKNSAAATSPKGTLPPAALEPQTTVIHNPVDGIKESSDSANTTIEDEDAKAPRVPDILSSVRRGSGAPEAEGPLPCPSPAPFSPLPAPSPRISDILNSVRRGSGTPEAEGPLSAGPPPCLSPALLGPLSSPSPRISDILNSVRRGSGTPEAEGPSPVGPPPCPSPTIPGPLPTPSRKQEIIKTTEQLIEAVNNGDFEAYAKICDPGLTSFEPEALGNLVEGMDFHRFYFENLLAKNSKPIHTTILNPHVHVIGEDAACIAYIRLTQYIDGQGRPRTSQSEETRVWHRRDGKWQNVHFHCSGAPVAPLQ
# UniProt Q6P4H8, sequence (Q6P4H8 whole entry, looked up): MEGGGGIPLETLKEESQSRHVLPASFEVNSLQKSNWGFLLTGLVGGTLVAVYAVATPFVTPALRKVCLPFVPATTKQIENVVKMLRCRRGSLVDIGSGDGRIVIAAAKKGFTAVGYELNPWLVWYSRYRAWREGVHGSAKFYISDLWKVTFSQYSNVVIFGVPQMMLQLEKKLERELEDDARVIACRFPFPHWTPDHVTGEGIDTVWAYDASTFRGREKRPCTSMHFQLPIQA
# UniProt Q53HL2, sequence (Q53HL2 whole entry, looked up): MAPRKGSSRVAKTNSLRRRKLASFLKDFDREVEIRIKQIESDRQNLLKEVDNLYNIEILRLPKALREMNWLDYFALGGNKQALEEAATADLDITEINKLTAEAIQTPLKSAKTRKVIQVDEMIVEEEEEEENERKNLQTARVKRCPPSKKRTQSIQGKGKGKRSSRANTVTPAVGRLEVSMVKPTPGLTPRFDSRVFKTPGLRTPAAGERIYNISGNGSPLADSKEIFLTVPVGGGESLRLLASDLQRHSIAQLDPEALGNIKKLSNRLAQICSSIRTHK
# UniProt Q15059, sequence (Q15059 whole entry, looked up): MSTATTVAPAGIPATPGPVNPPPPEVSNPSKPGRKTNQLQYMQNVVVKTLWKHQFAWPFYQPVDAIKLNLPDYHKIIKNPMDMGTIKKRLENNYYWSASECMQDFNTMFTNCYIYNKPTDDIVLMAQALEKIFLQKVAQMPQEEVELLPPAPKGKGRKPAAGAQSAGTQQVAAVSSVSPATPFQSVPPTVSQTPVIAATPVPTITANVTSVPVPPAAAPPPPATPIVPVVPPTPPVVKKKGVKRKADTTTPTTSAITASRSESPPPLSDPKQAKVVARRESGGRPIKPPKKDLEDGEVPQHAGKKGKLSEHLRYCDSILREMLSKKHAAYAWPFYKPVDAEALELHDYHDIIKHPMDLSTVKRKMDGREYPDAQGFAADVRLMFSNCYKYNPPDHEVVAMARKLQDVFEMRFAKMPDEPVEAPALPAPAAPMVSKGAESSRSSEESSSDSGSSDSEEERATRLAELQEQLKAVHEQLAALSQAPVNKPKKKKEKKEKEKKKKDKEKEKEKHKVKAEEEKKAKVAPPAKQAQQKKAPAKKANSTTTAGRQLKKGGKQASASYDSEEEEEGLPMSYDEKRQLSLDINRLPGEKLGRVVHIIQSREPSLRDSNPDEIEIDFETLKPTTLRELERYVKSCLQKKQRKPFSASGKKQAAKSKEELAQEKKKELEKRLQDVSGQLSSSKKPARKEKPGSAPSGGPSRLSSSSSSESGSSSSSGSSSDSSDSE
# UniProt Q9BYV8, sequence (Q9BYV8 whole entry, looked up): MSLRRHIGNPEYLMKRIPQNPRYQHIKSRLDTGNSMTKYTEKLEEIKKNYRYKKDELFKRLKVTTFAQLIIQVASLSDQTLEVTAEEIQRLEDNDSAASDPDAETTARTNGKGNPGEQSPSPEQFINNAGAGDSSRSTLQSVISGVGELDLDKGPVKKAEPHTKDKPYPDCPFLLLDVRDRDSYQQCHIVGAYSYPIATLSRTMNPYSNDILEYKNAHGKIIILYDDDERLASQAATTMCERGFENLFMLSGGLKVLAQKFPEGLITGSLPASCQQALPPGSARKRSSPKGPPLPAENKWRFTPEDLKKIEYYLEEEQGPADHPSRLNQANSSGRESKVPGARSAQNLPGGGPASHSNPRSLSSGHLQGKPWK
# UniProt Q6ZU80, sequence (Q6ZU80 whole entry, looked up): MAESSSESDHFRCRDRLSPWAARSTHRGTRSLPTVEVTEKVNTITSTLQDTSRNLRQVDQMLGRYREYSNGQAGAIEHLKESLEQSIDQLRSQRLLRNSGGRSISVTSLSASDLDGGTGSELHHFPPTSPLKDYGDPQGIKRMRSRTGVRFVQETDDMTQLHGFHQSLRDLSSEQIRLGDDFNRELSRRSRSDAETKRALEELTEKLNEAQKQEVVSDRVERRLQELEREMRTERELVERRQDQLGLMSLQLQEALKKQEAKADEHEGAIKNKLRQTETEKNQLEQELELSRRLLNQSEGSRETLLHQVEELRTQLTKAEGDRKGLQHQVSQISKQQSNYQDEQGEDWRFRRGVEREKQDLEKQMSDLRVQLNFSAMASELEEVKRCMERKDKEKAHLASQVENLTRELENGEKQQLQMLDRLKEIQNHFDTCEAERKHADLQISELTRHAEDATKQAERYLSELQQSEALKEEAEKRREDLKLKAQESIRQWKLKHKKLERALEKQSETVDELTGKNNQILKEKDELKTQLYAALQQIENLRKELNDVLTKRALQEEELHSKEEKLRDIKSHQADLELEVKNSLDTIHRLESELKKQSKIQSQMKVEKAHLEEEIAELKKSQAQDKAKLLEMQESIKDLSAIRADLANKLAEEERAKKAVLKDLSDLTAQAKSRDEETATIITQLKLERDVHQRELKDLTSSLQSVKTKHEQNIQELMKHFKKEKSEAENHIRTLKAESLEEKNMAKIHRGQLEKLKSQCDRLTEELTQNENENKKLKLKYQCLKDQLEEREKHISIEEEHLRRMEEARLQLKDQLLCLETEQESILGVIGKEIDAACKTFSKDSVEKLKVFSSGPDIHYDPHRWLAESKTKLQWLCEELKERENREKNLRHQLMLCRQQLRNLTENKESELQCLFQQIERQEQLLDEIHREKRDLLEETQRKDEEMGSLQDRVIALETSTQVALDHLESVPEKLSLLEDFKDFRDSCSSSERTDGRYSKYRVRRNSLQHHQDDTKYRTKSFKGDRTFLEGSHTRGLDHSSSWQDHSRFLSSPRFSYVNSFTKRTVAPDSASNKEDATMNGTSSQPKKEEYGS
# UniProt Q9BSU1, sequence (Q9BSU1 whole entry, looked up): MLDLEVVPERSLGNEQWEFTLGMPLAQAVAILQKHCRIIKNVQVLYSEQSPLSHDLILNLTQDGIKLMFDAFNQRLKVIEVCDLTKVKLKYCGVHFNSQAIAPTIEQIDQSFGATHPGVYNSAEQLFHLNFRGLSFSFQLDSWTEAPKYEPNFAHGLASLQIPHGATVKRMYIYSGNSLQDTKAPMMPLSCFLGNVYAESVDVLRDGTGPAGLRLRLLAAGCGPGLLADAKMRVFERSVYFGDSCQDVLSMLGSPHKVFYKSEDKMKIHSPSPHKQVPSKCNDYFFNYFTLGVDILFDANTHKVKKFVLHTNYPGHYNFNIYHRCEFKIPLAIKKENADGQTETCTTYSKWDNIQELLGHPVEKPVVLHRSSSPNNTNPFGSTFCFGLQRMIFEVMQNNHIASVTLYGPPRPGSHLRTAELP
# UniProt Q9BUK0, sequence (Q9BUK0 whole entry, looked up): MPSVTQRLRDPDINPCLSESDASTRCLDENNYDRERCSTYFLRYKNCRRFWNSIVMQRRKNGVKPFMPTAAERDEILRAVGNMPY
row,Target,log2 fold change
1,CCND3 (UniProt P30281),0.037
2,CDKL5 (UniProt O76039),-0.052
3,CASP7 isoform 3 (UniProt P55210),-0.059
4,CDK11A (UniProt Q9UQ88),0.023
5,CDCA8 (UniProt Q53HL2),-0.061
6,ATG4D (UniProt Q86TL0),-0.008
7,CAMK2B (UniProt Q13554),-0.069
8,B3GALT6 (UniProt Q96L58),0.059
9,CEP128 (UniProt Q6ZU80),-0.037
10,CEP57L1 (UniProt Q8IYX8),-0.09
11,BAHCC1 (UniProt Q9P281),-0.054
12,C6orf120 (UniProt Q7Z4R8),0.066
13,CCP110 (UniProt O43303),0.008
14,CEP41 (UniProt Q9BYV8),0.073
15,ATPSCKMT (UniProt Q6P4H8),-0.027
16,CDK16 isoform 2 (UniProt Q00536),0.106
17,CHCHD7 isoform 4 (UniProt Q9BUK0),-0.141
18,BRD3 (UniProt Q15059),0.09
19,CAPNS1 (UniProt K7ES78),-0.068
20,CDC25A (UniProt P30304),0.035
21,ATXN2 (UniProt F8WB06),-0.09
22,BICRA (UniProt Q9NZM4),0.884 (active)
23,C8orf88 (UniProt P0DMB2),-0.015
24,C16orf70 (UniProt Q9BSU1),-0.005
25,"CHD4, A0A2R8Y521",0.155

# Compound: COC(=O)N[C@@H](C)CNc1nccc(-c2cn(C(C)C)nc2-c2cc(Cl)cc(NS(C)(=O)=O)c2F)n1 [encorafenib]
# Assay: as above
# Summary of the method: as §1
row,Target,log2 fold change
1,CCND3 (UniProt P30281),0.081
2,CDKL5 (UniProt O76039),-0.038
3,CASP7 isoform 3 (UniProt P55210),0.16
4,CDCA8 (UniProt Q53HL2),0.003
5,ATG4D (UniProt Q86TL0),-0.031
6,CAMK2B (UniProt Q13554),-0.045
7,CEP128 (UniProt Q6ZU80),0.064
8,"BRAF, A0A2R8Y8E0",1.3
9,CEP57L1 (UniProt Q8IYX8),0.118
10,BAHCC1 (UniProt Q9P281),0.038
11,CCP110 (UniProt O43303),0.075
12,CENPV (UniProt Q7Z7K6),0.323
13,CEP41 (UniProt Q9BYV8),0.001
14,ATPSCKMT (UniProt Q6P4H8),-0.176
15,CDK16 isoform 2 (UniProt Q00536),0.04
16,CEP295 isoform 3 (UniProt Q9C0D2),-0.154
17,CHCHD7 isoform 4 (UniProt Q9BUK0),0.005
18,BRD3 (UniProt Q15059),-0.016
19,C16orf70 (UniProt Q9BSU1),0.04
20,"CHD4, A0A2R8Y521",0.046
21,CAD (UniProt H7BZB3),0.113
22,CCDC130 (UniProt P13994),-0.015

# Compound: COC(=O)[C@H](CCSC)NC(=O)C1=C(C=C(C=C1)NC[C@H](CS)N)C2=CC=CC=C2
# Assay: as above
# Summary of the method: as §1
row,Target,log2 fold change
1,CCND3 (UniProt P30281),-0.128
2,CDKL5 (UniProt O76039),-0.116
3,CASP7 isoform 3 (UniProt P55210),0.379 (active)
4,CDCA8 (UniProt Q53HL2),-0.044
5,ATG4D (UniProt Q86TL0),-0.155
6,CAMK2B (UniProt Q13554),0.067
7,CEP128 (UniProt Q6ZU80),0.031
8,"BRAF, A0A2R8Y8E0",0.076
9,CEP57L1 (UniProt Q8IYX8),-0.023
10,BAHCC1 (UniProt Q9P281),-0.024
11,CCP110 (UniProt O43303),0.125
12,CENPV (UniProt Q7Z7K6),-0.045
13,CEP41 (UniProt Q9BYV8),-0.139
14,ATPSCKMT (UniProt Q6P4H8),0.17
15,CDK16 isoform 2 (UniProt Q00536),-0.024
16,CEP295 isoform 3 (UniProt Q9C0D2),0.149
17,CHCHD7 isoform 4 (UniProt Q9BUK0),-0.003
18,BRD3 (UniProt Q15059),0.018
19,C16orf70 (UniProt Q9BSU1),-0.135
20,"CHD4, A0A2R8Y521",-0.086
21,CAD (UniProt H7BZB3),0.059
22,CCDC130 (UniProt P13994),0.09
